ALDH1A1 inh = qHTS Assay for Inhibitors of Aldehyde Dehydrogenase 1 (ALDH1A1). Purified ALDH1A1, NADH fluorescence, propionaldehyde substrate. Potency, µM (highest dose often 75.3 µM), most hits filed as inhibitors. 7.3% of 220,000 active. AID 1030, 2008
Target sequence (P00352 whole entry, looked up): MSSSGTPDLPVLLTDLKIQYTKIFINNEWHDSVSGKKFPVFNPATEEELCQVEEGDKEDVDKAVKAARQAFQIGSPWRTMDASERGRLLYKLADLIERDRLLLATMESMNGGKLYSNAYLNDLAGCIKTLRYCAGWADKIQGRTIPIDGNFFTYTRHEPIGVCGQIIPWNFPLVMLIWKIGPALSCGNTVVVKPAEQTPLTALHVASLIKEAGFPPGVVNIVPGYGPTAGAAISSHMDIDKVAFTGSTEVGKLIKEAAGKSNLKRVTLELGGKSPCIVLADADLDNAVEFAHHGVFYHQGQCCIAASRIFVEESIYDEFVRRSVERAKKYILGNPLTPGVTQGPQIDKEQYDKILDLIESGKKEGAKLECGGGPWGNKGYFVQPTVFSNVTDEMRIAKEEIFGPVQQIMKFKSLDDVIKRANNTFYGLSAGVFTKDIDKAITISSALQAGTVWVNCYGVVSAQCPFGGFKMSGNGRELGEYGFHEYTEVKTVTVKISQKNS
Lamin A splicing = qHTS Assay for Modulators of Lamin A Splicing. HeLa LMNA splicing GFP/RFP minigene ratio, 48 h. AID 1487, 2009. Potency, µM (series often up to 46.1 µM), hits mostly inhibitors. 0.01% of 200,000 active; active = well fitted inhibition curve with a large enough effect in the signal ratio, with a control signal flat, not every such curve was filed as active; inconclusive = small, poorly fitted or top-dose-only effect, or effect the other way, or a change in a side signal; the % refers to the signal ratio
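S3 HeLa stable clones carrying a lamin A-EGFP splicing minigene plus DsRed2 were seeded at 600 cells/well in Opti-MEM with 2% FBS, pin-dosed and incubated 48 h at 37°C. Acumen cytometry (488 nm) gave the GFP/RFP total-intensity ratio.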
HPGD block = qHTS Assay for Inhibitors of HPGD (15-Hydroxyprostaglandin Dehydrogenase); Potency, µM, usual class: inhibitors; purified HPGD, NADH fluorescence kinetic, PGE2 substrate; 4.3% of 150,000 active
Target sequence (P15428 whole entry, looked up): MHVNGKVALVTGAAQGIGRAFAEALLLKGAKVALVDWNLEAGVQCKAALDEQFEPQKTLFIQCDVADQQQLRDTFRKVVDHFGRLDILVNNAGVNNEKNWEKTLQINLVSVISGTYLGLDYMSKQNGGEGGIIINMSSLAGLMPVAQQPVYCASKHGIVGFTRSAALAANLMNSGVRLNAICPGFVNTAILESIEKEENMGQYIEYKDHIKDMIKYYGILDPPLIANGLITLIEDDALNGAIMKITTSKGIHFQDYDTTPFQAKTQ
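NADH formation kinetics: reaction with 30 uM PGE2 and 1 mM NAD+ (final), 20 nM enzyme, Tris-HCl pH 8 with Tween 20, after 15 min compound preincubation at room temperature. Fluorescence change, last versus first of five reads.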
Luc counter = Counterscreen for Luciferase (Kinase-Glo TM) Inhibition; Luciferin 4-monooxygenase (Photuris pensylvanica), Q27757; 0.28% of 200,000 active; Potency, µM (titrated, usually from 38.3 µM), actives largely listed as inhibitors; Kinase-Glo luciferase, ATP luminescence, 8 min; active = well fitted inhibition curve with a large enough effect; inconclusive = small, poorly fitted or top-dose-only effect; also: nearly all actives have a fitted effect of over 60% in size
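Compound is pinned into ATP-containing buffer (10 uM ATP, imidazole pH 7.2, 7 mM MgCl2). Kinase-Glo luciferase reagent is then added. Light output is recorded following an 8-min room-temperature incubation.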
IMPase cell inh = qHTS Assay for Identifying the Cell-Membrane Permeable IMPase Inhibitors | Inositol monophosphatase 1 (Rattus norvegicus), P97697 | CHO-M1 cells, IP1 accumulation, HTRF TR-FRET ratio | inhibition (IP1 accumulation), % at 46.1 µM | 120,000 tested, under 10 active; active = well fitted curve in the direction sought with a large enough effect in the signal ratio, not every such curve was filed as active; inconclusive = small, poorly fitted or top-dose-only effect, or a change in a side signal; inactive = no such curve, though single readings can be large or run the other way; the % refers to the signal ratio;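 also: cells stimulated with carbachol in lithium chloride buffer; higher means more IMPase inhibition seen as more IP1 and lower FRET ratio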
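Seeded CHO-M1 cells were dosed with compound at up to 46 uM, stimulated with carbachol for 30 min, then lysed in IP-One detection reagents. Higher IP1 lowers the TR-FRET signal.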
PNC inhibitor = High Content Assay for Compounds that inhibit the Assembly of the Perinucleolar Compartment; AID 2417, 2010; PC3M PTB-GFP, PNC prevalence imaging, 16 h; stronger effect = lower value; 3.1% of 140,000 active; activity change (PNC), negative = inhibition, % at 10 µM;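 active = readout at or below -70, meaning at least 70% loss of cells showing the perinucleolar compartment, a nuclear body marking cancer cells; inconclusive = readout between -30 and a set limit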
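PC3M cells stably expressing PTB-GFP, 750–1000 cells/well, treated 16 h at 37 °C with compound (23 nl of library stock), in duplicate. After paraformaldehyde fixation and Hoechst stain, imaged at 20x; PNC prevalence scored by image analysis.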
A number is an active result; 0 = inactive; ? = inconclusive; - = no result given; [ ] = dose if it differs, or a comment. Rows were chosen to be rich in hits. Some 10% of all compounds tested hit in one or more screens of this group. Unless noted, calls follow the shape of the dose curve; as a rule, active = well fitted inhibition curve with a large enough effect (not every such curve was filed as active); inconclusive = small, poorly fitted or top-dose-only effect, or another doubt; inactive = no such curve, though single readings can be large or run the other way.

SMILES | ALDH1A1 inh | Lamin A splicing | HPGD block | Luc counter | IMPase cell inh | PNC inhibitor
O=C(NC(NC(=S)Nc1ccc(Cl)c(Cl)c1)C(Cl)(Cl)Cl)c1ccco1 (centres undefined) | 7.1µM | 0 | 0 | 0 | 0 | 0
C=CCN1C(=O)C(CC(=O)O)SC1=Nc1cccc([N+](=O)[O-])c1 (centres undefined) | 14µM | 0 | - | 0 | - | -
O=C(O)COc1ccc(/C=N/n2c(COc3ccccc3)nc3ccccc3c2=O)cc1 | ? | 0 | - | - | 0 | -115.2
Nc1ccccc1-c1nc2ccccc2[nH]1 | ? | 0 | ? | 0 | 0 | -83
CCCCn1nnc(NC(=O)c2ccc(-c3ccccc3[N+](=O)[O-])o2)n1 | ? | 0 | - | 0 | - | -
O=C(CCNc1cccc(Cl)c1)c1ccco1 | 7.1µM | 0 | 0 | 0 | 0 | 0
Cc1ccc(N=Nc2c(N)[nH]n3c(=O)cc(-c4ccccc4)nc23)cc1 | 0 | 0 | 0 | 0 | 0 | 0
CNC(=S)N/N=C(\C)c1ccc2c(c1)OCCO2 | 2.8µM | 0 | 0 | 0 | - | 0
CO[C@H]1COC(=O)[C@@H](C)COC(=O)[C@@H](COCc2ccccc2)NC(=O)C/C=C\[C@H]1C | 0[13.5 µM] | - | - | - | - | -
O=c1[nH]sc2ccccc12 | ? | ? | - | 0 | - | -
CCn1c(SCc2cccc(F)c2)nc2c(c1=O)SCC2 | 14.1µM | - | - | 0 | - | -
CCN(CC(=O)NC(=O)NCc1ccco1)Cc1nc2ccccc2c(=O)[nH]1 | 10µM | 0 | 0 | 0 | 0 | 0
C=C(C)CSc1nc2nc(C)c(Br)cc2[nH]1 | 0 | 0 | 14µM | 0 | 0 | 0
Cc1cc(C)cc(NC(=O)C(OC(=O)c2ccc([N+](=O)[O-])o2)c2ccccc2)c1 (centres undefined) | ? | 0 | 0 | 0 | - | 0
COc1ccc2c(c1)c(CC(=O)NCc1ccc3c(c1)OCO3)c(C)n2C(=O)c1ccc(Cl)cc1 | 0 | - | 0 | 0 | - | -
CNC1CCC(c2ccc(Cl)c(Cl)c2)c2ccccc21 (centres undefined) | 0 | - | 0 | 0 | - | -
Cc1ccc(N=Nc2c(=O)[nH]n3c(=O)cc(C)[nH]c23)cc1 | ? | 0 | 20µM | ? | 0 | ?
CCOC(=O)c1[nH]c2c(c1Cc1ccccc1)C(=O)CC(c1ccc(OC)cc1)C2 (centres undefined) | - | - | - | - | 0 | -
CCOc1ccc(OC(=O)c2cn(-c3cccc(OC)c3)c(=O)c3ccccc23)cc1 | - | 0 | - | - | - | -
Cc1cccc(C)c1NC(=O)Cn1cc(C(=O)C2CC2)c2ccccc21 | - | - | - | - | 0 | -
CCOC(=O)C1C(=O)NC(SCC(=O)Nc2nccs2)=C(C#N)C1c1ccccc1OCC (centres undefined) | 6.31µM | 0 | 12.6µM | 0 | 0 | 0
C=CCn1c(SCc2nc3ccccc3[nH]2)nnc1-c1ccccn1 | 6.31µM | 0 | 0 | 0 | 0 | 0
O=C(O)CC1S/C(=N\N=C2CCCCCCC2)N(c2ccccc2)C1=O (centres undefined) | 0 | ? | - | 0 | - | -
COc1ccc(N2CCN(Cc3nnc(-c4cccc(Br)c4)o3)CC2)cc1 | - | - | - | - | 0 | -
COc1cc(CNc2ccc(N3CCN(C(C)=O)CC3)cc2)ccc1OCc1ccccc1 | 18µM | 0 | - | 0 | - | -
SMILES | ALDH1A1 inh | Lamin A splicing | HPGD block | Luc counter | IMPase cell inh | PNC inhibitor
O=[N+]([O-])c1ccc(NC2CCCC2)cc1 | 0 | ? | 0 | 0 | - | 0
Clc1ccc(OCCCCSc2ncccn2)cc1 | 0 | 0 | 0 | 0 | 0 | 0
C[C@](N)(C(=O)O)c1ccc(-c2nn[nH]n2)cc1 | 16µM | - | 0 | 0 | 0 | -
COc1cccc(S(=O)(=O)Nc2ccc(C(=O)N3CCCCCC3)cc2)c1 | 22µM | - | - | - | - | -
CCOc1ccc(CNC(=O)CCC(=O)N2CC3CCCN3c3ccccc32)cc1 (centres undefined) | - | 0 | - | - | - | -
NC(=O)c1ccc[n+]([C@@H]2OC(COP(=O)([O-])OP(=O)(O)OCC3OC(n4cnc5c(N)ncnc54)C(OP(=O)(O)O)C3O)C(O)C2O)c1 (some centres undefined) | ? | - | 0 | ? | - | -
CCc1ccccc1NC(=O)Cn1c(=O)n(Cc2ccccc2)c(=O)c2c(C)c(C(=O)N(C)C)sc21 | - | 0 | - | - | - | -
CCN(CC)c1ccc2c(c1)C(=O)N(C)C2=O | ? | 0 | 18µM | 0 | 0 | 0
CCc1ccc(NC(=O)CSc2ccc3nc(-c4ccc(OC)cc4)cn3n2)cc1 | - | 0 | - | - | - | -
CCOC(=O)c1cc2ccc(OC)c(OC)c2c(=O)s1 | 0 | 0 | 0 | 0 | 0 | 0
CCOC(=O)c1c(Nc2nc(C)c(C(=O)NC)s2)sc(C)c1C | 0 | 0 | 0 | 0 | 0 | -82
Oc1ccc([C@@H]2CNCCc3c2cc(O)c(O)c3Cl)cc1 | 0 | - | 0 | 0 | 0 | -
CN(C(=O)CCc1nc2ccccc2s1)c1ccccc1 | 0 | 0 | ? | 0 | 0 | -112.1
O=C(NCc1ccco1)C(c1cccs1)N(C(=O)C1COc2ccccc2O1)c1cccc(O)c1 (centres undefined) | 0 | ? | 0 | 0 | 0 | -116
CN1C(=O)C(Cl)(Cl)C(=O)c2ccccc21 | 0.398µM | ? | 22.4µM | 0 | - | 0
CC1CCN(c2ccc(/C=N\Nc3nncn3N)cc2[N+](=O)[O-])CC1 | ? | 0 | 0 | 0 | - | -116
O=[N+]([O-])c1cccc2cn[nH]c12 | 0 | 0 | 0 | 0 | 0 | 0
CCOCC(=O)NCc1ccc2c(c1)OCO2 | 0 | 0 | 13µM | 0 | 0 | 0
Cc1ccc(/C=c2\sc3nc(-c4ccccc4Br)nn3c2=O)o1 | 12.6µM | 0 | 20µM | 0 | 0 | ?
CCOC(=O)c1c(C)n(S(=O)(=O)c2ccc(C)cc2)c2ccc(NS(=O)(=O)c3ccc(C)cc3)cc12 | - | - | - | - | 0 | -
CCN(CC)c1ccc(NC(=O)COc2ccccc2C)cc1S(=O)(=O)Nc1ccccc1OC | 12µM | 0 | 28µM | 0 | 0 | 0
CCc1ccccc1Nc1nc2cc(Cl)c(Cl)cc2nc1-n1nc(C)cc1C | - | - | - | - | 0 | -
Cc1ccc(CN/C=C/C(=O)c2ccc(Br)cc2)cc1 | 15.8µM | ? | ? | 0 | 0 | ?
CCSC1=NC2(CCCCC2)Nc2sc3c(c21)CCCC3 | 7.08µM | 0 | 4.47µM | 0 | 0 | ?
COc1ccccc1C1C=C(c2ccc(Cl)cc2)Nc2nc(-c3ccc(Cl)cc3)nn21 (centres undefined) | - | - | - | - | 0 | -
COc1cccc(C2CC(C(F)(F)F)n3ncc(C(=O)NC(C)(C)C)c3N2)c1 (centres undefined) | 0 | 0 | 0 | 0 | 0 | 0
O=C1c2ccccc2C(=O)N1CCCCN(C(=O)c1cccc([N+](=O)[O-])c1)c1ccc(Cl)cc1 | 3.2µM | 0 | 0 | 0 | 0 | 0
CNC(=O)CSc1nnc(-c2cccnc2)n1CCc1ccccc1 | 0 | 0 | 0 | 0 | 0 | 0
NC(=S)c1ncc(C(F)(F)F)cc1Cl | 28µM | - | - | - | - | -

Screens deposited in PubChem by National Center for Advancing Translational Sciences (NCATS).
